Results as given in PubChem BioAssay.
Where “and” joins values, the source holds several entries; their conditions need not be identical. Equal entries are not always repeated. Records with an inconclusive call do not appear. Calls of active or inactive are those of the source.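 How the source made its calls, unless noted: active means normalized viability below 100% at a tested concentration; inactive means the rest.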

Assays:
[1] = growth inhibition of DIPG glioma cells, dose response, cell-based, SU-DIPG-XVII, MIPE5.0, CellTiter-Glo, qHTS (AID 1347060; cut-off not given, nearly all actives have AC50 up to about 26 µM;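 on AC50: cells exposed to compound for 48 hours before viability readout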); conditions: SU-DIPG-XVII viability, CellTiter-Glo ATP luminescence
[2] = growth inhibition of DIPG glioma cells, dose response, cell-based, SU-DIPG-XIII, MIPE4.0, CellTiter-Glo, qHTS (AID 1347061; cut-off not given, nearly all actives have AC50 up to about 37 µM;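 further: cells exposed to compound for 48 hours before readout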); conditions: SU-DIPG-XIII viability, CellTiter-Glo ATP luminescence
[3] = growth inhibition of DIPG glioma cells, dose response, cell-based, JHH-DIPG-1, MIPE4.0, CellTiter-Glo, qHTS (AID 1347062; cut-off not given, nearly all actives have AC50 up to about 27 µM;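 on AC50: cells exposed to compound for two days before readout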); conditions: JHH-DIPG-1 viability, CellTiter-Glo ATP luminescence
[4] = growth inhibition of DIPG glioma cells, dose response, cell-based, SU-DIPG-IV, MIPE4.0, CellTiter-Glo, qHTS (AID 1347063; cut-off not given, nearly all actives have AC50 up to about 30 µM;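 further: compound exposure lasted 48 hours before the viability readout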); conditions: SU-DIPG-IV viability, CellTiter-Glo ATP luminescence
[5] = growth inhibition of DIPG glioma cells, dose response, cell-based, SU-DIPG-XIII, MIPE5.0, CellTiter-Glo, qHTS (AID 1347064; cut-off not given, nearly all actives have AC50 up to about 23 µM;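 on AC50: cells exposed to compound for 48 hours before the viability read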); conditions: SU-DIPG-XIII viability, CellTiter-Glo ATP luminescence
[6] = viability loss in pontine glioma line – cell-based, SU-DIPG-XXV, MIPE5.0, CellTiter-Glo, qHTS, dose response (AID 1347065; cut-off not given, nearly all actives have AC50 up to about 26 µM;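 further: cells exposed to compound for 48 hours before ATP readout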); conditions: CellTiter-Glo ATP luminescence
[7] = SU-DIPG-VI glioma cell viability, MIPE4.0 library, CellTiter-Glo luminescence, qHTS (AID 1347066; cut-off not given, nearly all actives have AC50 up to about 30 µM;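 further: cells exposed to compound for 48 hours before readout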); conditions: CellTiter-Glo ATP luminescence
[8] = JHH-DIPG-1 glioma cell viability, MIPE5.0 library, CellTiter-Glo luminescence, qHTS (AID 1347067; cut-off not given, nearly all actives have AC50 up to about 26 µM;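 further: cells exposed to compound for 48 hours before readout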); conditions: JHH-DIPG-1 glioma viability, CellTiter-Glo ATP luminescence
[9] = sensitizers of A549 cells to miR-34 induction, primary screen, imaging, A549 dox-inducible miR-34, nuclei and caspase counts (AID 1347080;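 active means compounds whose cell count with miR-34 switched on is under 0.7 times the count with it off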); conditions: A549 miR-34 inducible, Hoechst nuclei count, 48 h
[10] = survival rescue of mitochondrial mutant cells in low glucose, primary screen, MELAS cybrids, Rieske KO mouse fibroblasts, CellTiter-Glo (AID 1508586;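 active means mean z-score across replicates of 1.96 or higher in either the MELAS or the Rieske mutant cell line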;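 further: z relative to plate mean and SD of compound and empty wells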)
[11] = modifiers of HSF1 nuclear foci, imaging, Selleck Cancer Library (AID 1347162; in the data active means plate-normalised HSF1 focus index below about 0.46); conditions: human cells, at 10 µM; SSMD: measured here: HSF1 foci SSMD mean; cell count: measured here: cell number; plate-normalised HSF1 focus index: stronger effect = lower value
[12] = ovarian cancer cell viability with rucaparib, profiling panel, oncology-focused library, rucaparib conditional (AID 1508598); conditions: patient-derived ovarian cancer cells, CellTiter-Glo viability, 144 h, stronger effect = lower value
[13] = SU-DIPG-XXV glioma cell viability, MIPE5.0 library, qHTS (AID 1347068; cut-off not given, nearly all actives have IC50 up to about 30 µM;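 further: cells exposed to compound for 48 hours before viability readout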)
[14] = stronger effect = lower value, cell number ratio, induced over uninduced
[15] = measured here: relative caspase fold change +Dox/-Dox
[16] = measured here: total cells with miR-34 induction, stronger effect = lower value
[17] = measured here: total cells without miR-34 induction
[18] = MELAS cybrid survival, CellTiter-Glo 48 h, stronger effect = higher value
[19] = Rieske KO mouse fibroblast survival, CellTiter-Glo 72 h

CCCCCCCN(CC)CCCC(O)c1ccc(NS(C)(=O)=O)cc1 (stereo unspecified)
7740: cell count [9, 16]
0.577: fold change [9, 15]
0.0673 and -0.0365: z-score [10, 19]
8450: cell count [9, 17]
inactive: outcome [1] | outcome [2] | outcome [3] | outcome [4] | outcome [5] | outcome [6] | outcome [7] | outcome [8] | fold change [9, 14] 0.916 | z-score [10, 18] -0.187 and 0.657

Oc1cccc(-c2nc(N3CCOCC3)c3oc4ncccc4c3n2)c1
2190 and 1580: cell count [9, 17]
-0.00105: z-score [10, 19]
7310: cell count [11]
2320 and 1430: cell count [9, 16]
inactive: fold change [9, 14] 1.06 and 0.903 | plate-normalised HSF1 focus index [11] 0.749 | viability ([12]; at 0.000305 µM, OCI-C5x cells, with rucaparib 10 µM, 100% = cells with rucaparib alone) 109% | viability ([12]; at 0.000305 µM, OCI-C5x cells, without rucaparib) 110% | viability ([12]; at 0.000305 µM, OCI-P5x cells, with rucaparib 20 µM, 100% = cells with rucaparib alone) 120% | viability ([12]; at 0.000305 µM, OCI-P5x cells, without rucaparib) 103% | viability ([12]; at 0.00122 µM, OCI-C5x cells, with rucaparib 10 µM, 100% = cells with rucaparib alone) 109% | viability ([12]; at 0.00122 µM, OCI-C5x cells, without rucaparib) 104% | viability ([12]; at 0.00122 µM, OCI-P5x cells, with rucaparib 20 µM, 100% = cells with rucaparib alone) 117% | viability ([12]; at 0.00488 µM, OCI-P5x cells, with rucaparib 20 µM, 100% = cells with rucaparib alone) 106% | viability ([12]; at 0.00488 µM, OCI-P5x cells, without rucaparib) 103% | viability ([12]; at 0.0195 µM, OCI-P5x cells, with rucaparib 20 µM, 100% = cells with rucaparib alone) 113% | viability ([12]; at 0.0195 µM, OCI-P5x cells, without rucaparib) 100% | viability ([12]; at 0.0781 µM, OCI-C5x cells, with rucaparib 10 µM, 100% = cells with rucaparib alone) 103% | viability ([12]; at 0.0781 µM, OCI-C5x cells, without rucaparib) 107% | viability ([12]; at 0.313 µM, OCI-C5x cells, with rucaparib 10 µM, 100% = cells with rucaparib alone) 123% | viability ([12]; at 0.313 µM, OCI-C5x cells, without rucaparib) 114%
-4.03: SSMD [11]
0.551 and 1.05: fold change [9, 15]
active: AC50 [1] 0.525 µM | AC50 [2] 1.21 µM | AC50 [3] 0.215 µM | AC50 [4] 0.0429 µM | AC50 [5] 0.332 µM | AC50 [6] 0.186 µM | AC50 [7] 3.82 µM | AC50 [8] 5.25 µM | z-score [10, 18] 2.46 | viability ([12]; at 0.00122 µM, OCI-P5x cells, without rucaparib) 98.5% | viability ([12]; at 0.00488 µM, OCI-C5x cells, with rucaparib 10 µM, 100% = cells with rucaparib alone) 75.7% | viability ([12]; at 0.00488 µM, OCI-C5x cells, without rucaparib) 93.3% | viability ([12]; at 0.0195 µM, OCI-C5x cells, with rucaparib 10 µM, 100% = cells with rucaparib alone) 79.3% | viability ([12]; at 0.0195 µM, OCI-C5x cells, without rucaparib) 72.3% | viability ([12]; at 0.0781 µM, OCI-P5x cells, with rucaparib 20 µM, 100% = cells with rucaparib alone) 97.5% | viability ([12]; at 0.0781 µM, OCI-P5x cells, without rucaparib) 96.9% | viability ([12]; at 0.313 µM, OCI-P5x cells, with rucaparib 20 µM, 100% = cells with rucaparib alone) 73.1% | viability ([12]; at 0.313 µM, OCI-P5x cells, without rucaparib) 95.8% | viability ([12]; at 1.25 µM, OCI-C5x cells, with rucaparib 10 µM, 100% = cells with rucaparib alone) 78.6% | viability ([12]; at 1.25 µM, OCI-C5x cells, without rucaparib) 86.7% | viability ([12]; at 1.25 µM, OCI-P5x cells, with rucaparib 20 µM, 100% = cells with rucaparib alone) 45.8% | viability ([12]; at 1.25 µM, OCI-P5x cells, without rucaparib) 65.7% | viability ([12]; at 5 µM, OCI-C5x cells, with rucaparib 10 µM, 100% = cells with rucaparib alone) 60.3% | viability ([12]; at 5 µM, OCI-C5x cells, without rucaparib) 69.5% | viability ([12]; at 5 µM, OCI-P5x cells, with rucaparib 20 µM, 100% = cells with rucaparib alone) 40.3% | viability ([12]; at 5 µM, OCI-P5x cells, without rucaparib) 48.6%

Cc1ccc(C(N)=O)cc1Nc1nccc(-c2cn(C(C)C)c3cnccc23)n1
active: AC50 [1] 9.34 µM | AC50 [2] 18.7 µM | AC50 [3] 9.35 µM | AC50 [4] 8.33 µM | AC50 [5] 11.8 µM | AC50 [6] 7.42 µM | AC50 [7] 13.2 µM | IC50 [13] 11.8 µM
